Laboratory results as given in PubChem BioAssay.
For some assays here: Potency and affinity values are given separately. Calls of active or inactive are those of the source. How the calls were made is not given here.

Target: Plasmodium falciparum protein kinase 6 (PK6, PF3D7_1337100) (UniProt Q8IDW1)
Experiment: PfPK6 kinase inhibitors, biochemical, TCAMS library (AID 1159586)
Conditions: recombinant PfPK6, Kinase-Glo ATP depletion luminescence

Chain of Plasmodium falciparum protein kinase 6 (PK6, PF3D7_1337100) (Q8IDW1 1-305): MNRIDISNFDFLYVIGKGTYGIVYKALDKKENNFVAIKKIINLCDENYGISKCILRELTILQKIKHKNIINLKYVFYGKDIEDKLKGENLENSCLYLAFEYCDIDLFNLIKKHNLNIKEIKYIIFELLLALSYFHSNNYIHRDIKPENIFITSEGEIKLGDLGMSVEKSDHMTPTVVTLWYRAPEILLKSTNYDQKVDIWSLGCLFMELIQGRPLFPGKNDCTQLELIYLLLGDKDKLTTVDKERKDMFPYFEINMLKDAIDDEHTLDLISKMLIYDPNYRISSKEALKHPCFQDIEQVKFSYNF

outcome, inactive:
O=C1C(=Cc2cc(Cc3ccccc3)ccc2O)SC(=S)N1Cc1ccccc1, CN(Cc1ccc(NC(=O)CCC2CCN(C(=O)/C=C/c3ccc(Cl)c(Cl)c3)CC2)cc1)C1CCOCC1, CC(C)(C)NCC(O)COc1ccc(Cl)cc1C1=NNC(=O)CC1 (stereo not given), CCc1nc2c(cnn2CC)c(NC2CCOCC2)c1CNC(=O)c1ccoc1C, CN1CCCC1CCNCc1ccc(-c2ccc(CNCCc3ccccc3)cn2)cc1 (stereo not given), COc1ccc([N+](=O)[O-])cc1N(Cc1ccccc1-c1ccccc1)S(=O)(=O)c1ccc(C(F)(F)F)cc1, Cc1cc(Br)cnc1CCCCN=C1NC(=O)CN1C, CS(=O)(=O)Nc1ccc2c(C3CCN(CCC4CCN(C(=O)/C=C/c5ccc(Cl)c(Cl)c5)CC4)CC3)c[nH]c2c1, O=C(NC1CC1)c1ccc(Cn2c(SCc3cccc([N+](=O)[O-])c3)nc3ccccc3c2=O)cc1, CN1CCN(c2ccc3nc(-c4ccc5nc(-c6ccc(O)cc6)[nH]c5c4)[nH]c3c2)CC1, Cc1nc(-c2cccc(Nc3nccc(NCC(O)c4cccc(F)c4)n3)c2)cs1 (stereo not given), Cc1ccc(C2(C)CN(CCCOc3cccc(-c4ccc(C(=O)NC(C)C)cc4)c3)CCO2)cc1 (stereo not given), COc1cc2c(cc1OC)CC(NCCCCCCNCCc1ccc(Cl)cc1)CC2 (stereo not given), CCOc1ccc(N2CCN(CCCCNC(=O)c3ccc(NC(=O)c4ccc(Cl)cc4)cc3)CC2)c(OCC)c1, CC(C)CCN(Cc1cncn1Cc1cccc(C(F)(F)F)c1)C(=O)c1cncc(-c2ccccc2)c1, CCC1N=C(N)N=C(N)N1OCCCOc1c(Cl)cc(Cl)cc1Cl (stereo not given), COc1cc(NC(=O)c2sc(-c3ccc(Cl)cc3)cc2NC(=O)c2ccncc2)ccc1OCCN1CCCC1, COc1ccc(-c2cccc(NC(=O)c3cccc(C#N)c3)c2)cc1CN1CCNCC1, O=C(Nc1ccccc1)c1cnc[nH]1, CC(C)NC[C@@H](O)[C@H](Cc1ccccc1)NC(=O)c1cc2c3c(c1)c(C(C)C)cn3CCS(=O)(=O)N2C, CNc1ccc(CNCc2ccc(-c3ccc(-c4nc5ccc(F)cc5[nH]4)cc3)cc2)cc1, CN(C)c1ccc(N2C(N)=NC(N)=NC23CCCC3)cc1, Cc1cc(-c2cnc(N)c(-c3ccc(N4CCN(C)CC4)nc3)c2)cc(C)c1O, CCCCCCCN(Cc1ccc(OC(C)(C)C(=O)OCC)cc1)C(=O)Nc1ccccc1OC(F)(F)F, Cc1cccc2[nH]c(-c3ccc(-c4ccc(CN5CCN(CCO)CC5)cc4)cc3)nc12, Cc1cccc2[nH]c(-c3ccc(-c4ccc(CN5CCN(c6ccc(C#N)cn6)CC5)cc4)s3)nc12, Cc1cccc2[nH]c(-c3ccc(-c4cccc(NC(=O)c5cncn5C)c4)s3)nc12, c1ccc(COc2ccnc(NCCCOc3cccc(CN4CCCCC4)c3)c2)cc1, CCc1sc(-c2ccc(C(C)(C)C)cc2)nc1C(=O)NCCCN1CCCC1=O, COc1cccc(-c2ccc(NC(=O)C3CCCN(Cc4cccc(OC)c4O)C3)cc2)c1 (stereo not given), COc1ccc(C2CC(c3ccccc3O)=NN2C(=O)c2ccco2)cc1OC (stereo not given), CC(C)=C(C(=O)OCc1ccccc1)N1C(=O)[C@@H](NC(c2ccccc2)(c2ccccc2)c2ccccc2)[C@H]1[S@@](=O)CC(=O)OC(C)(C)C, CC(C)CNC(=O)c1cncc(-c2cccc(CNC3Cc4ccccc4C3)c2)c1, O=C(/C=C/c1ccc(Cl)c(Cl)c1)NCCCCCN1CCC(NC(=O)Nc2ccc(F)cc2F)CC1, C[C@@H]1CN(c2ccc3occ(C(=O)Nc4ccc(-c5ccncc5)c(Cl)c4)c3c2)C[C@H](C)N1C, CCNc1cc(C(=O)N[C@@H](Cc2ccccc2)[C@H](O)CN[C@H]2C[C@@H]3CC[C@H]2C3)cc(N2CCCCS2(=O)=O)c1, Cc1ccc2c(c1)nc(N)n2C[C@H](O)c1ccccc1, c1ccc(C2CCC(N3CCC(N4CCN(c5ccccc5)CC4)CC3)CC2)cc1 (stereo not given), CCn1ccc2c3c(N)nc(N)nc3ccc21, Cc1ccc2c(Cl)c(C(=O)N3CC(C)OC(C)C3)sc2c1 (stereo not given)

Target: Protein kinase 7 (PK7), Plasmodium falciparum 3D7 (PF3D7_0213400) (UniProt Q7YTF7)
Sequence (Q7YTF7 1-343): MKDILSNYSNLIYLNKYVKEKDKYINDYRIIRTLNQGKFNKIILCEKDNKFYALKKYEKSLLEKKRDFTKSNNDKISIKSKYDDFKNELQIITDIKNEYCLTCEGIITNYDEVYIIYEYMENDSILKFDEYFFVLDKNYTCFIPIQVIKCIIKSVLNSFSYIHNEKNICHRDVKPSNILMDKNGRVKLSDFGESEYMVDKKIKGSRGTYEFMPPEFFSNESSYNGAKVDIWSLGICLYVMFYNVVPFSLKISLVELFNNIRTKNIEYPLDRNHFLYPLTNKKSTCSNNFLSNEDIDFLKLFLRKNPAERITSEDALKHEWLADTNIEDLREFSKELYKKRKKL
Experiment: inhibition of Plasmodium PK7 catalytic activity – biochemical, TCAMS antimalarial set, Kinase-Glo luminescence (AID 1159587)
Conditions: recombinant PfPK7, Kinase-Glo ATP depletion luminescence

outcome, inactive:
O=C1C(=Cc2cc(Cc3ccccc3)ccc2O)SC(=S)N1Cc1ccccc1, CN(Cc1ccc(NC(=O)CCC2CCN(C(=O)/C=C/c3ccc(Cl)c(Cl)c3)CC2)cc1)C1CCOCC1, CC(C)(C)NCC(O)COc1ccc(Cl)cc1C1=NNC(=O)CC1 (stereo not given), CCc1nc2c(cnn2CC)c(NC2CCOCC2)c1CNC(=O)c1ccoc1C, CN1CCCC1CCNCc1ccc(-c2ccc(CNCCc3ccccc3)cn2)cc1 (stereo not given), COc1ccc([N+](=O)[O-])cc1N(Cc1ccccc1-c1ccccc1)S(=O)(=O)c1ccc(C(F)(F)F)cc1, Cc1cc(Br)cnc1CCCCN=C1NC(=O)CN1C, CS(=O)(=O)Nc1ccc2c(C3CCN(CCC4CCN(C(=O)/C=C/c5ccc(Cl)c(Cl)c5)CC4)CC3)c[nH]c2c1, O=C(NC1CC1)c1ccc(Cn2c(SCc3cccc([N+](=O)[O-])c3)nc3ccccc3c2=O)cc1, CN1CCN(c2ccc3nc(-c4ccc5nc(-c6ccc(O)cc6)[nH]c5c4)[nH]c3c2)CC1, Cc1nc(-c2cccc(Nc3nccc(NCC(O)c4cccc(F)c4)n3)c2)cs1 (stereo not given), Cc1ccc(C2(C)CN(CCCOc3cccc(-c4ccc(C(=O)NC(C)C)cc4)c3)CCO2)cc1 (stereo not given), COc1cc2c(cc1OC)CC(NCCCCCCNCCc1ccc(Cl)cc1)CC2 (stereo not given), CCOc1ccc(N2CCN(CCCCNC(=O)c3ccc(NC(=O)c4ccc(Cl)cc4)cc3)CC2)c(OCC)c1, CC(C)CCN(Cc1cncn1Cc1cccc(C(F)(F)F)c1)C(=O)c1cncc(-c2ccccc2)c1, CCC1N=C(N)N=C(N)N1OCCCOc1c(Cl)cc(Cl)cc1Cl (stereo not given), COc1cc(NC(=O)c2sc(-c3ccc(Cl)cc3)cc2NC(=O)c2ccncc2)ccc1OCCN1CCCC1, COc1ccc(-c2cccc(NC(=O)c3cccc(C#N)c3)c2)cc1CN1CCNCC1, O=C(Nc1ccccc1)c1cnc[nH]1, CC(C)NC[C@@H](O)[C@H](Cc1ccccc1)NC(=O)c1cc2c3c(c1)c(C(C)C)cn3CCS(=O)(=O)N2C, CNc1ccc(CNCc2ccc(-c3ccc(-c4nc5ccc(F)cc5[nH]4)cc3)cc2)cc1, CN(C)c1ccc(N2C(N)=NC(N)=NC23CCCC3)cc1, Cc1cc(-c2cnc(N)c(-c3ccc(N4CCN(C)CC4)nc3)c2)cc(C)c1O, CCCCCCCN(Cc1ccc(OC(C)(C)C(=O)OCC)cc1)C(=O)Nc1ccccc1OC(F)(F)F, Cc1cccc2[nH]c(-c3ccc(-c4ccc(CN5CCN(CCO)CC5)cc4)cc3)nc12, Cc1cccc2[nH]c(-c3ccc(-c4ccc(CN5CCN(c6ccc(C#N)cn6)CC5)cc4)s3)nc12, Cc1cccc2[nH]c(-c3ccc(-c4cccc(NC(=O)c5cncn5C)c4)s3)nc12, c1ccc(COc2ccnc(NCCCOc3cccc(CN4CCCCC4)c3)c2)cc1, CCc1sc(-c2ccc(C(C)(C)C)cc2)nc1C(=O)NCCCN1CCCC1=O, COc1cccc(-c2ccc(NC(=O)C3CCCN(Cc4cccc(OC)c4O)C3)cc2)c1 (stereo not given), COc1ccc(C2CC(c3ccccc3O)=NN2C(=O)c2ccco2)cc1OC (stereo not given), CC(C)=C(C(=O)OCc1ccccc1)N1C(=O)[C@@H](NC(c2ccccc2)(c2ccccc2)c2ccccc2)[C@H]1[S@@](=O)CC(=O)OC(C)(C)C, CC(C)CNC(=O)c1cncc(-c2cccc(CNC3Cc4ccccc4C3)c2)c1, O=C(/C=C/c1ccc(Cl)c(Cl)c1)NCCCCCN1CCC(NC(=O)Nc2ccc(F)cc2F)CC1, C[C@@H]1CN(c2ccc3occ(C(=O)Nc4ccc(-c5ccncc5)c(Cl)c4)c3c2)C[C@H](C)N1C, CCNc1cc(C(=O)N[C@@H](Cc2ccccc2)[C@H](O)CN[C@H]2C[C@@H]3CC[C@H]2C3)cc(N2CCCCS2(=O)=O)c1, Cc1ccc2c(c1)nc(N)n2C[C@H](O)c1ccccc1, c1ccc(C2CCC(N3CCC(N4CCN(c5ccccc5)CC4)CC3)CC2)cc1 (stereo not given), CCn1ccc2c3c(N)nc(N)nc3ccc21, Cc1ccc2c(Cl)c(C(=O)N3CC(C)OC(C)C3)sc2c1 (stereo not given)
